Laboratory results as given in PubChem BioAssay AID1259343 (VanderVen Lab, College of Veterinary Medicine, Cornell …, 2017).
Among all 6,200 compounds or so, about 2,900 (47%) were called active. No stated cut-off is given here; in the data, active means inhibition above about 50%; inactive means the rest. The set was probably picked from earlier hits. The list shows a part of the results. Where a SMILES comes first, the peptide text is derived from it. [ ]: non-standard residue; d: D form. Orn = NCCC[CH](N)C(=O)O

Assay: Mycobacterium tuberculosis growth inhibition, primary screen (AID 1259343)
Conditions: inhibition: at 10 µM, hits give high values; outcome: 10 uM

Compound | inhibition
COc1ccc(C2CC(=O)C3=C(C2)NC(C)=C(C#N)C3c2ccc(Cl)c(Cl)c2)cc1 (stereo not given) | -9.69% (inactive)
CC(C)c1ccc(NC=C2C(=O)OC(C)(C)OC2=O)cc1 | 85.2% (active)
O=c1c2ccccc2nc(SCc2ccc([N+](=O)[O-])cc2)n1CC1CCCO1 (stereo not given) | 26.6% (inactive)
O=C1CC(C(=O)NCc2ccccc2Cl)c2ccc(F)cc2N1 (stereo not given) | 87.3% (active)
Cc1cc(C(=S)N=P(N(C)C)(N(C)C)N(C)C)c(C)n1-c1ccccc1 | 98.9% (active)
CCC(CC)NC(=O)c1ccc(N2CCCCC2)c([N+](=O)[O-])c1 | 96.8% (active)
Cn1c(Sc2ncc(-c3ccc(F)cc3)[nH]2)c(C#N)c(=O)n(C)c1=O | -14.4% (inactive)
O=C(Cc1ccsc1)N1CCN(Cc2cccc(-c3noc(-c4ccccc4)n3)c2)CC1 | 25.5% (inactive)
O=C(NCCc1ccc(Br)s1)C1CCC1 | -26.3% (inactive)
COCc1cccc(C(=O)Nc2nc(C3CC3)cs2)c1 | 5.98% (inactive)
Cc1csc(C(C#N)C(=O)Nc2ccccc2)n1 (stereo not given) | -32.9% (inactive)
Cc1ccc(SCCC(=O)Nc2nnc(-c3cc(C)ccc3C)o2)cc1 | 74.8% (active)
CC(C)CCn1c(N2CCCCC2)nc2c1c(=O)n(C)c(=O)n2C | -32.3% (inactive)
COc1ccc(CNC(=O)c2ccc(Br)cn2)cc1 | 14.4% (inactive)
COC(=O)c1ccc(NC(=O)N2CCCC(C(=O)c3sccc3C)C2)cc1 (stereo not given) | -5.44% (inactive)
Cc1cc(NC(=O)c2ccccc2C)n(-c2nc3c(c(=O)[nH]2)CCC3)n1 | 100% (active)
O=C(Nc1nc(-c2nc3ccccc3s2)cs1)c1ccc([N+](=O)[O-])o1 | -46.3% (inactive)
Cc1cc(=O)[nH]c(NN=Cc2c3ccccc3cc3ccccc23)n1 | 49.1% (inactive)
O=C1COc2ccc(C3=NNC(=Nc4ccccc4Cl)SC3)cc2N1 | 11.7% (inactive)
CCCN(CC(=O)N(Cc1ccccc1)Cc1sccc1C)C(=O)Nc1ccc(C(=O)OCC)cc1 | 89.4% (active)
C=C(C)c1cccc(C(C)(C)NC(=O)Nc2ncccn2)c1 | -1.81% (inactive)
c1cn(-c2ccc(Oc3ccc4c(C5CC5)noc4n3)cc2)cn1 | 33.5% (inactive)
COc1cc(C(=O)NS(=O)(=O)c2ccc(C#N)cc2)ccc1C | 21.9% (inactive)
Cc1ccc(NCCOc2ccccc2F)cc1-n1cnnn1 | 54.8% (active)
COc1cccc(-c2ccc(NC(=O)C3CCCN(C(=O)c4ccoc4)C3)cc2)c1 (stereo not given) | inactive

Compound | inhibition
CCCCCCSc1nnc2nc(C)cc(C)n12 | 58.4% (active)
CCOC(=O)NC(O)C(F)(F)C(F)(F)C(F)(F)C(F)(F)C(F)(F)C(F)F (stereo not given) | 27.7% (inactive)
CCc1ccc(/C=C/S(=O)(=O)Nc2onc(C)c2C)cc1 | 68.3% (active)
Oc1ccc(CCNc2nccc(C3CCCC3)n2)cc1 | 51.5% (active)
CCC1CCCCN1S(=O)(=O)c1ccc(C(=O)Nc2nnc(CSC)o2)cc1 (stereo not given) | 99.6% (active)
CCOC(=O)c1nn(-c2cccc(C)c2)c(=O)c2c(N)scc12 | 89.5% (active)
Cc1ccccc1-n1cc(CN(C)Cc2nc(-c3ccccc3)no2)cn1 | 86% (active)
CCOC(=O)CSc1ccc(NC(=O)c2ccc(C)cc2)nn1 | 93.7% (active)
Oc1ccc(C2=CCN(c3ncnc4ccccc34)CC2)cc1 | 15.6% (inactive)
C=CCSc1nnc(-c2cc(Br)ccc2N)c(=O)[nH]1 | 76.5% (active)
CC(C)c1cc2c(c(O)c1O)[C@@]1(C(=O)O)CCCC(C)(C)C1CC2 (stereo not given in full) | 48.2% (inactive)
O=[N+]([O-])c1cnc(Nc2ccccc2Cl)c([N+](=O)[O-])c1 | -16.6% (inactive)
COc1cc(NC(=O)CNCCN2CCOC2=O)ccc1Cl | 55.3% (active)
Cc1sc(-c2cccc(O)c2)nc1-c1ccccc1 | 23.1% (inactive)
CCN=c1scc(C)n1N=Cc1ccc(Br)cc1 | 10.9% (inactive)
Fc1ccc(-c2noc3nc(OCc4ncccn4)ccc23)cc1 | 46% (inactive)
Nc1cccc2c(Oc3ccc([N+](=O)[O-])cc3)cccc12 | 68.4% (active)
O=C(Nc1ccc(Cl)nc1)N1CCC(COCc2ccccc2)C1 (stereo not given) | 95% (active)
COCCN=c1scc(-c2ccco2)n1N=Cc1cc(Br)c(O)c(OC)c1 | 15.7% (inactive)
Cc1ccc(-c2nsc(SCC(=O)Nc3cccc([N+](=O)[O-])c3)n2)cc1 | 71.1% (active)
CC(C)=CCC/C(C)=C/C(=O)NCc1ccccn1 | -13% (inactive)
O=c1c(O)c(-c2ccc(O)c(O)c2)oc2cc(O)cc(O)c12 | 36.4% (inactive)
OCC1(Cc2cccc(Cl)c2)CCCN(Cc2nc(-c3ccc(F)cc3)cs2)C1 (stereo not given) | inactive
c1ccc(Cn2nnc3c(SCc4cccnc4)ncnc32)cc1 | -31.8% (inactive)
Cc1ccc(-c2c(C)sc3nc(CN4CCN(Cc5ccccc5)CC4)[nH]c(=O)c23)cc1 | 96.5% (active)

Compound | inhibition
O=C(O[C@@H]1Cc2c(O)cc(O)cc2O[C@@H]1c1ccc(O)c(O)c1)c1cc(O)c(O)c(O)c1 | 78.4% (active)
Cc1ccc(C2=NNC(=NCc3ccc4c(c3)OCO4)SC2)s1 | 18.8% (inactive)
Oc1ccc(Br)cc1C=NNc1ccc(F)cc1F | 58.9% (active)
Cc1ccc(Cn2nc(C)c(C=c3s/c(=C\C(=O)C(C)(C)C)[nH]c3=O)c2C)cc1 | 9.64% (inactive)
Cc1oc(-c2cc3c(cc2Cl)OCO3)nc1CN(C)Cc1ccc(C(F)(F)F)cc1 | 46.8% (inactive)
CN(Cc1cnccn1)c1ccc(-c2nc(-c3cccc(Cl)c3)no2)cn1 | 80.1% (active)
CN(Cc1ccc2cccc(O)c2n1)Cc1noc(C2CCC2)n1 | 98.5% (active)
CC(NC(=O)NC(=O)N(C1CCCCC1)S(C)(=O)=O)C1CC2CCC1C2 (stereo not given) | 79.8% (active)
O=C(Nc1ccc2scnc2c1)C1CC(=O)N(CC2CC2)C1 (stereo not given) | 34.9% (inactive)
Cc1c[nH]c(=O)n1-c1ccc(C(=O)N2CCCC2c2ccccc2)cc1 (stereo not given) | -8.28% (inactive)
O=C(c1cc(COc2cccc(C(F)(F)F)c2)on1)N1CCC(c2ccncc2)CC1 | 64.9% (active)
CCCn1c(=O)c2c(nc3n2CCCN3Cc2ccccc2)n(C)c1=O | 33.4% (inactive)
Cc1cc(=O)[nH]c(-n2nc(C)cc2NC(=O)C2CC2)n1 | 100% (active)
CCC(C)N=Cc1c(NCc2ccco2)nc2c(C)cccn2c1=O (stereo not given) | 4.74% (inactive)
CCC(=O)N(Cc1ccco1)Cc1cc(NC(=O)c2ccccc2Cl)ccc1N(C)C1CCN(C)CC1 | 39.1% (inactive)
S=c1sc2c(Cl)ncnc2n1-c1ccccc1 | 60.9% (active)
O=C(COCc1ccccc1)N(Cc1ccccc1)Cc1nc2cc(Cl)ccc2o1 | -20.6% (inactive)
O=C(CCn1[nH]c(=O)ccc1=O)Nc1nc(-c2ccc(Cl)s2)cs1 | 49.2% (inactive)
NC(CC1CCCC1)c1ccc(Oc2ccccc2)cc1 (stereo not given) | 79.5% (active)
CCOC(=O)c1nnc2n(c1=O)CCN2c1ccc(OC)cc1 | 31.9% (inactive)
O=C(NNc1c(Cl)cc(Cl)cc1Cl)C1CCC1 | 47.8% (inactive)
Nc1ncc(Cc2ccc(F)cc2)s1 | 93% (active)
CCc1ccc(N2C(=O)C3N=NN(Cc4ccccc4C)C3C2=O)cc1 (stereo not given) | 76.5% (active)
c1csc(-c2cnc3ccc(-c4ccncc4)nn23)c1 | 74.1% (active)
O=C1CC(=O)N2C(c3ccccc3)=CSC2(OCCS)N1 (stereo not given) | -5.38% (inactive)

Compound | inhibition
O=c1ccc(-c2ccc(F)cc2)nn1Cc1ccccc1F | 33.9% (inactive)
CC(C)CC1NC(=O)C(CCCN)NC(=O)C(C(C)C)NC(=O)C2CCCN2C(=O)C(Cc2ccccc2)NC(=O)C(CC(C)C)NC(=O)C(CCCN)NC(=O)C(C(C)C)NC(=O)C2CCCN2C(=O)C(Cc2ccccc2)NC1=O (stereo not given) (cyclo(FPV[Orn]LFPV[Orn]L); configuration not given here) | 46.4% (inactive)
COc1ccc(-c2csc(-n3[nH]c(C)c(N=Nc4nccs4)c3=O)n2)cc1 | 98.8% (active)
CC(C)(C)n1cccc(/C=N\NC(N)=S)c1=S | -2.91% (inactive)
Cc1cnc(NC(=O)CCc2nc(C(C)(C)C)no2)s1 | -2.31% (inactive)
Cc1cc(=O)[nH]c(-n2nc(-c3cccs3)cc2NC(=O)C2CC2)n1 | 2.59% (inactive)
CN(C(=O)CSc1nc2sc3c(c2c(=O)[nH]1)CCCC3)C1CCCCC1 | 93.2% (active)
CCc1noc(CSC2=Nc3ccccc3CS2)n1 | 23% (inactive)
O=C(O)c1cn(Cc2ccc(F)cc2)nc1OCc1ccc(F)cc1 | 47.5% (inactive)
N[C@@H](CO)C(=O)Nc1ccc(Cc2ccccc2)cc1 | 89.6% (active)
Cc1nc(-n2nc(-c3cccs3)cc2NC(=O)C2CC2)[nH]c(=O)c1C | -19.4% (inactive)
COc1cc(NC(=O)CN2CCC(n3ccnc3)C2)ccc1Cl (stereo not given) | 85.6% (active)
CCCc1nc(C(=O)Nc2ccc(NC(=O)CC)c(Cl)c2)cs1 | 54% (active)
O=C(O)c1c(NC(=O)C2CCCCC2)sc2c1CCC2 | 79.8% (active)
Cc1noc(-c2cc(Br)cc(Br)c2O)n1 | 101% (active)
COc1ccccc1/C=C/CN1CCCC(CCC(=O)Nc2cc(Cl)ccc2OC)C1 (stereo not given) | 14.3% (inactive)
O=C(NC1CCCC1)c1cc(-c2cccs2)on1 | 93.6% (active)
Fc1ccc2c(c1)C(=NNc1nc3ccccc3s1)CCS2 | -16.9% (inactive)
O=C(NCC(O)COc1ccc(C(F)(F)F)cc1)c1ccccc1Cl (stereo not given) | 22.8% (inactive)
O=C(Nc1ccc(Cl)c(Cl)c1)Nc1cc(C(F)(F)F)c[nH]c1=O | 9.25% (inactive)
O=S(=O)(NC1CCCCCCC1)c1ccccc1F | 29.7% (inactive)
COc1ccccc1C(C)(C)C(=O)n1nc(C(F)(F)F)nc1N | 7.93% (inactive)
O=C(NC(=S)Nc1ccc(N2CCN(C(=O)c3ccccc3)CC2)cc1)c1ccco1 | 99.1% (active)
O=C(Nc1ccc(Oc2ccccc2)nc1)C1CCN(C(=O)c2ccco2)CC1 | 90.5% (active)
Oc1cc(OCCN2CCN(Cc3ccc4c(c3)OCO4)CC2)ccc1-c1[nH]ncc1-c1ccccc1 | 81.6% (active)
